Test results reported in PubChem BioAssay AID1159580 (chemical genetic matrix, 2015).
Among all 5,500 compounds or so, about 2,000 (36%) were called active. Not shown: some 18% with an inconclusive outcome. No stated cut-off is given here; in the data, active means normalized growth mostly below about 0.91 (no sharp cut-off); inconclusive means no clear call, values can overlap the other calls; inactive means mostly above about 0.92. This is one part of the list.

Assay: chemical genetic growth profiling, strain panel (AID 1159580);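 further: tested at 20 µM; growth read once vehicle control cultures reached saturation at 30 °C; 1 = growth at the plate median or of vehicle wells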
Conditions: S. cerevisiae deletion strains, growth OD

Measured: normalized growth

COc1ccc(CC2CCC(=NOC(=O)c3ccc(C(C)(C)C)cc3)CC2)cc1 (stereo unspecified)
inactive: locus YAR019C, strain CDC15, stronger effect = lower value 0.991 | locus YBL105C, strain PKC1, stronger effect = lower value 1.01 | locus YBR135W, strain CKS1, stronger effect = lower value 0.988 | locus YBR136W, strain MEC1, stronger effect = lower value 0.985 | locus YBR160W, strain CDC28, stronger effect = lower value 0.993 | locus YDL017W, strain CDC7, stronger effect = lower value 0.982 | locus YDL028C, strain MPS1, stronger effect = lower value 0.984 | locus YDL101C, strain DUN1, stronger effect = lower value 0.977 | locus YDL108W, strain KIN28, stronger effect = lower value 0.984 | locus YDL132W, strain cdc53, stronger effect = lower value 0.977 | locus YDL214C, strain PRR2, stronger effect = lower value 0.947 | locus YDR052C, strain DBF4, stronger effect = lower value 0.975 | locus YDR054C, strain cdc34, stronger effect = lower value 0.98 | locus YDR226W, strain ADK1, stronger effect = lower value 0.979 | locus YDR477W, strain SNF1, stronger effect = lower value 0.946 | locus YER123W, strain YCK3, stronger effect = lower value 0.927 | locus YER133W, strain GLC7, stronger effect = lower value 0.936 | locus YFL009W, strain cdc4, stronger effect = lower value 0.969 | locus YFL029C, strain CAK1, stronger effect = lower value 0.988 | locus YFR003C, strain YPI1, stronger effect = lower value 0.983 | locus YFR019W, strain FAB1, stronger effect = lower value 0.972 | locus YFR028C, strain CDC14, stronger effect = lower value 0.975 | locus YGR040W, strain KSS1, stronger effect = lower value 0.936 | locus YGR052W, strain FMP48, stronger effect = lower value 0.958 | locus YGR092W, strain DBF2, stronger effect = lower value 0.999 | locus YHR079C, strain IRE1, stronger effect = lower value 0.999 | locus YHR082C, strain KSP1, stronger effect = lower value 1.01 | locus YHR205W, strain SCH9, stronger effect = lower value 0.999 | locus YIL147C, strain SLN1, stronger effect = lower value 0.978 | locus YJL095W, strain BCK1, stronger effect = lower value 0.952 | locus YJL128C, strain PBS2, stronger effect = lower value 0.993 | locus YJL157C, strain FAR1, stronger effect = lower value 0.955 | locus YJR016C, strain ILV3, stronger effect = lower value 0.99 | locus YJR066W, strain TOR1 (second series), stronger effect = lower value 0.909 | locus YJR066W, strain TOR1, stronger effect = lower value 1.06 | locus YKL048C, strain ELM1, stronger effect = lower value 0.953 | locus YKL067W, strain YNK1, stronger effect = lower value 0.951 | locus YKL101W, strain HSL1, stronger effect = lower value 0.941 | locus YKL193C, strain SDS22, stronger effect = lower value 0.987 | locus YKL203C, strain TOR2, stronger effect = lower value 1.01 | locus YLR133W, strain CKI1, stronger effect = lower value 0.961 | locus YLR403W, strain SFP1, stronger effect = lower value 1.01 | locus YML070W, strain DAK1, stronger effect = lower value 0.93 | locus YMR001C, strain CDC5, stronger effect = lower value 0.986 | locus YMR205C, strain PFK2 (second series), stronger effect = lower value 0.959 | locus YMR277W, strain FCP1, stronger effect = lower value 0.976 | locus YNL006W, strain LST8, stronger effect = lower value 1 | locus YNL020C, strain ARK1, stronger effect = lower value 0.964 | locus YNL161W, strain CBK1, stronger effect = lower value 0.994 | locus YNL183C, strain NPR1, stronger effect = lower value 1.06 | locus YNL207W, strain RIO2, stronger effect = lower value 0.973 | locus YNL222W, strain SSU72, stronger effect = lower value 0.993 | locus YNL307C, strain MCK1 (second series), stronger effect = lower value 0.94 | locus YOL078W, strain AVO1, stronger effect = lower value 0.988 | locus YOL136C, strain PFK27, stronger effect = lower value 0.956 | locus YOR061W, strain CKA2, stronger effect = lower value 0.963 | locus YOR119C, strain RIO1, stronger effect = lower value 1.02 | locus YOR231W, strain MKK1, stronger effect = lower value 0.975 | locus YOR329C, strain SCD5, stronger effect = lower value 0.998 | locus YPL031C, strain PHO85, stronger effect = lower value 0.937 | locus YPL153C, strain RAD53, stronger effect = lower value 0.924 | locus YPL204W, strain HRR25, stronger effect = lower value 0.916 | locus YPL209C, strain IPL1, stronger effect = lower value 0.988 | locus YPL256C, strain CLN2, stronger effect = lower value 0.881 | locus YPR025C, strain CCL1, stronger effect = lower value 0.999 | locus YPR106W, strain ISR1, stronger effect = lower value 0.986 | locus YPR111W, strain DBF20, stronger effect = lower value 0.98 | strain NNK1, stronger effect = lower value 0.977 | strain TSCII, stronger effect = lower value 0.978
active: locus YHR030C, strain SLT2, stronger effect = lower value 0.828 | locus YLR113W, strain HOG1, stronger effect = lower value 0.844
